Rows were chosen to be rich in hits. Some 4.7% of all compounds tested hit in one or more screens of this group.
D3 antag – blocks the human D3 dopamine receptor | max response, negative = inhibition, % | 2.5% of 360,000 active | D3R cells, DiscoveRx beta-arrestin luminescence, antagonist mode; active compounds read low | AID 652054; in the data active = max response below about -50%; inconclusive = no clear call, values can overlap the other calls
Target sequence (P35462 whole entry, looked up): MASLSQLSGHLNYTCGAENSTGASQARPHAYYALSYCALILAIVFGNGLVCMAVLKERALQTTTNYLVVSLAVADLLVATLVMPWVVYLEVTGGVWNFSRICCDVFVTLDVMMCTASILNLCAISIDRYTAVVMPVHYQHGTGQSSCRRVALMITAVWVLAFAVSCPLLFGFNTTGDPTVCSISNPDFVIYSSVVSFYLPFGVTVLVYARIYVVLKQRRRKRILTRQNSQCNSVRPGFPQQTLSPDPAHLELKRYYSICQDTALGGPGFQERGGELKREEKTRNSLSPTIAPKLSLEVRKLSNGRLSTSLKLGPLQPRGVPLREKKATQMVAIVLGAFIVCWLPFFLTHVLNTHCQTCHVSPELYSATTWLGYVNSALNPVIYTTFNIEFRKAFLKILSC
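Cells expressing the human receptor were seeded at 1500 cells/well, incubated overnight at 37 degrees C in 5% CO2, then exposed to library compounds with dopamine controls for 90 minutes at 37 degrees C before luminescent detection.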
HepG2 tox – counter-screen for TGF-b inhibitors: cytotoxicity in HepG2 cells | HepG2 CAGA-GFP viability, ATP luminescence, 18 h | Potency, µM (series often up to 46.1 µM), most hits filed as cytotoxic | 0.76% of 410,000 active | AID 588856
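CellTiter-Glo luminescence gave cytotoxicity after 18 hours at 37 degrees C. The cells were HepG2 CAGA-GFP in 1% FBS DMEM, stimulated with 500 pg/mL TGF-beta after compound addition. %Activity was normalised to no-cell wells (complete cell-killing) and DMSO (no toxicity), and curves were fitted and classified.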
ATXN2 expr inh – ATXN2 expression inhibition. 0.72% of 360,000 active. AID 1745845. HEK-293 ATXN2-luciferase reporter, luminescence, 24 h. Potency, µM (series often up to 57 µM), usual class: inhibitors; note: nearly all actives have a fitted effect of over 55% in size
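qHTS (up to 57 uM final) was run with 24 h compound exposure of reporter cells at 37 °C. Each well was multiplexed: SteadyGlo luminescence measured ATXN2-luciferase expression after a fluorogenic Gly-Phe-AFC viability readout (25 uM final).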
S2 tox – viability counter-screen for ATXN expression inhibitors; Potency, µM (top dose mostly 56.7 µM), usual class: cytotoxic; 0.49% of 400,000 active; AID 651635; S2 cells (HEK-293 line with an ATXN2-luciferase reporter) viability, CellTiter-Fluor protease fluorescence, 24 h; note: nearly all actives have a fitted effect of over 40% in size
DRD3 agonist – D3 dopamine receptor (human) agonism | P35462 | D3R DiscoveRx beta-arrestin cells, luminescence, 90 min | max activation, % | 0.58% of 410,000 active | AID 652048; in the data active = max activation above about 30%
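Cells at 1500/well, incubated overnight, then treated with pinned compounds (dopamine as control) for 90 min at 37 degrees C. DiscoveRx reagent added for 30 - 60 minutes at room temperature; luminescence read.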
TGFb inhibitor – inhibitors of TGF-b signaling | AID 588855 | 1.2% of 410,000 active | HepG2 CAGA-GFP TGF-b/SMAD3 reporter, GFP fluorescence, 18 h; TGF-beta stimulated, 500 pg/mL final | Potency, µM (highest dose often 46.1 µM), usual class: inhibitors; note: nearly all actives have a fitted effect of over 65% in size
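TGF-beta reporter screen: HEPG2 CAGA-GFP, 1% FBS, 500 pg/mL TGF-beta final, 18 h; per-cell GFP summed per well; curves fitted and categorized by class.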
Large screens that a line does not name were inactive. Unless noted, calls come from the whole dose curve; as a rule, active = well fitted curve in the direction sought with a large enough effect; inconclusive = small, poorly fitted or top-dose-only effect, or another doubt; inactive = no such curve, though single readings can be large; an effect the other way counts as inactive or inconclusive.

O=C(O)CCCCNCc1ccccc1	none
Cc1ccc(NC(=O)c2ccc(NCCCN3CCOCC3)c([N+](=O)[O-])c2)cc1Cl	D3 antag -51
CCN(CC)C1CCN(C(=O)c2cnn(-c3ncc4c(n3)-c3ccccc3CCC4)c2COC)C1 (centres undefined)	none (no result: D3 antag, HepG2 tox, ATXN2 expr inh, DRD3 agonist, TGFb inhibitor)
Cc1ccc(/C=C/C(=O)O)cc1S(=O)(=O)NCc1ccco1	DRD3 agonist 41
COc1ccc(-n2c(-c3cccc(C)c3[N+](=O)[O-])n[nH]c2=S)cc1	D3 antag -57
CCCCNCCOCCOc1ccc(C)cc1[N+](=O)[O-]	D3 antag -53
O=C(Oc1cccc2cccnc12)c1ccc2c(c1)OCCO2	D3 antag -84.4, TGFb inhibitor inconclusive
O=C(N/N=C/C1C(c2ccccc2)C1(Cl)Cl)c1cccc(Br)c1 (centres undefined)	D3 antag -53
COC(=O)c1cccc(S(=O)(=O)N2CCN(c3nc4ccccc4s3)CC2)c1	D3 antag -68
CC(NS(=O)(=O)c1cccc(Cl)c1)C(=O)Nc1ccc(-c2nc3ccccc3s2)cc1 (centres undefined)	TGFb inhibitor inconclusive
CCN1C(=O)c2ccccc2C1Nc1ccc(OCCN2CCCCC2)cc1 (centres undefined)	none (no result: D3 antag, HepG2 tox, TGFb inhibitor)
COc1ccc(-c2cc3nc[nH]c(=O)c3s2)cc1	none
CN1CCC/C1=C/C=C1\SC(=S)NC1=O	D3 antag -64.3
O=C(Nc1ccccc1)c1[nH]ncc1[N+](=O)[O-]	D3 antag -63
CC1CCCN(C(=O)c2cc3c(Cl)nc4ccccc4c3s2)C1 (centres undefined)	none (no result: D3 antag)
CCc1cccc(C)c1NC(=O)C(CC)Sc1nncn2c1cc1occc12 (centres undefined)	TGFb inhibitor inconclusive (no result: D3 antag, ATXN2 expr inh, S2 tox)
COc1cc2c(cc1OC)C(c1ccc(Cl)cc1)=NCC2	S2 tox inconclusive, TGFb inhibitor inconclusive (no result: ATXN2 expr inh)
CCOCC(=O)N1CCN(c2cccc(Cl)c2)CC1	S2 tox inconclusive
COc1cc2c(-c3cc(Br)ccc3O)nc3c(c(C)nn3-c3ccccc3)c2cc1OC	none (no result: D3 antag)
COc1ccccc1-c1ccc2c(c1)C(C)(Cc1ccc(Cl)c(Cl)c1)C(=O)N2 (centres undefined)	ATXN2 expr inh inconclusive, S2 tox inconclusive, TGFb inhibitor 14µM
Oc1c(Br)cc(Br)cc1/C=N/c1nccs1	D3 antag -55, ATXN2 expr inh inconclusive, TGFb inhibitor inconclusive
COC(=O)c1cc2oc(C)cc2n1Cc1cc(C)ccc1C	none (no result: D3 antag)
COc1ccc(CN2C[C@H]3CON(C)[C@H]3C[C@H]2c2ccc(-c3ccccc3)cc2)cc1	TGFb inhibitor 11µM
Cc1c(Cl)cccc1NC(=O)N1CCN(Cc2cc(=O)n3nc(-c4ccccc4F)sc3n2)CC1	none (no result: D3 antag)
CC1CCN(CCCOc2ccc(Cl)cc2Br)CC1	D3 antag -89
COc1ccc(C(=O)NCCCN=C2NS(=O)(=O)c3ccccc32)cc1	D3 antag -75
CCCS(=O)(=O)NCc1c(C)ncc2c1CCN(C(=O)/C=C/c1ccccc1)C2	none (no result: D3 antag, HepG2 tox, ATXN2 expr inh, DRD3 agonist, TGFb inhibitor)
CCCCNCCOCCOc1ccccc1-c1ccccc1	D3 antag -86.6
O=C(O)c1cccc(S(=O)(=O)Nc2ccc([N+](=O)[O-])cc2O)c1	S2 tox inconclusive (no result: ATXN2 expr inh)
COc1ccc2c(CNC3CCCCCC3)c(C(=O)O)n(Cc3ccccc3F)c2c1	TGFb inhibitor inconclusive (no result: D3 antag, ATXN2 expr inh, S2 tox)
O=C(N/N=C/c1c(O)ccc2ccccc12)c1cccc(C(F)(F)F)c1	ATXN2 expr inh 3µM, TGFb inhibitor inconclusive (no result: S2 tox)
CN(CCCCN1CCOCC1)Cc1nc(-c2ccc3c(c2)OCO3)no1	none
Cc1ccc(CNc2nc(CN3CCSCC3)nc3ccccc23)o1	none (no result: D3 antag, HepG2 tox, ATXN2 expr inh, DRD3 agonist, TGFb inhibitor)
COCOc1ccc(/C=C/C(=O)c2c(O)cc(OCOC)cc2OCOC)cc1	DRD3 agonist 43
Clc1ccc(/C=C/c2nc3ccccc3[nH]2)c(Cl)c1	ATXN2 expr inh inconclusive, TGFb inhibitor inconclusive
O=C(O)c1ccc(NC(=O)c2cn(-c3ccccc3)nc2-c2ccc(F)cc2)cc1	none
